Assay results from PubChem BioAssay (NCATS).
Inconclusive results are not listed. Entries that show only a call come without a potency. Active and inactive are the calls of the source. Calls follow the shape of the dose curve; as a rule, active = well fitted curve in the direction sought with a large enough effect; inconclusive = small, poorly fitted or top-dose-only effect, or another doubt; inactive = no such curve, though single readings can be large; an effect the other way counts as inactive or inconclusive.

Experiments:
[1] = Confirmatory screen GU Rhodamine qHTS for Zika virus inhibitors qHTS (AID 1347157); also: nearly all actives have a fitted effect of over 70% in size
Source text: Avindra Nath, Ph.D., National Institute of Neurological Disorders and Stroke (NINDS), Bethesda, MD
Radhakrishnan Padmanabhan, Ph.D., Georgetown University (GU), Washington D.C.
Zika Virus causes congenital defects, including microcephaly and is associated with Guillain-Barre syndrome, eningoencephalitis and myelitis in infected adult. […] Using a target-based approach, we hope to establish a screening paradigm to uncover novel, cell-active NS2B-NS3 protease (Zika Virus) specific inhibitors from NCATS' collection of small molecules using qHTS.
Four assay panel was created to identify potential Zika Virus inhibitors. […]
Briefly, 3 microL of enzyme (25 nM final concentration), in assay buffer (10 mM Tris-HCl pH 8.0 with 0.01% Tween 20) were dispensed into a 1,536-well solid-bottom black plate (Greiner Bio One, Monroe, NC). […] Plates were then immediately read on a ViewLux High-throughput CCD imager (PerkinElmer, Waltham, MA) equipped with FITC fluorescence optics (480(20) nm excitation, 540(25) nm emission), then incubated (room temperature, protected from light) for 15 minutes (~15% conversion). The change in fluorescence intensity over the 15-minute reaction period was normalized against no-inhibitor and no-enzyme controls and the resulting percent inhibition data were fitted to a 4-parameter Hill equation. […]

[2] = ZIKV-mCherry secondary qHTS for Zika virus inhibitors (AID 1347158); also: top concentration of the series differs between compounds
Summary of the method: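 Vero cells (5,000/well) were given compound, then infected with ZIKV-mCherry at MOI 1 for 48–72 h at 37 °C. After PFA fixation and Hoechst staining, imaging gave percent mCherry-positive cells. The positivity threshold was RFU above 450, 3 SD over negative controls.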

[3] = system: Zika virus NS2B-NS3 protease (linked); experiment: 384 well plate NINDS AMC confirmatory qHTS for Zika virus inhibitors (AID 1347163); conditions: Recombinant NS2B-NS3 protease, Ac-VKTGKR-AMC fluorescence; also: potency is read from the fitted curve at half-maximal effect; nearly all actives have a fitted effect of over 50% in size
Summary of the method: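 Linked NS2B-NS3 protease (final 5 nM, 30 nM or 60 nM) was preincubated with compounds (final up to 1 mM) for ~15 minutes. Ac-VKTGKR-AMC substrate (final 30 microM) then reacted for 25 minutes at room temperature in the dark. Fluorescence (ex 355/em 460 nm) was normalized to no-enzyme and no-inhibitor controls.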

[4] = system: Zika virus NS2B-NS3 protease (linked construct); experiment: 384 well plate NINDS Rhodamine confirmatory qHTS for Zika virus inhibitors (AID 1347164); conditions: rhodamine-110 peptide substrate fluorescence;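 also: fluorescence from protease cleavage of Ac-LKRR-rhodamine 110 substrate; potency is read from the fitted curve at half-maximal effect; nearly all actives have a fitted effect of over 65% in size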
Summary of the method: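 Linked protease at a final 5 nM, 30 nM or 60 nM was preincubated ~15 min with compounds, then given 10 microM Ac-LKRR-Rhodamine 110. Fluorescence (ex 485/em 538 nm) after 25 min in the dark at room temperature.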

[5] = OV-KATE Cancer Cell Toxicity qHTS against the NCATS CANVASS Library (AID 1347345)
Summary of the method: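 Quantitative HTS format: an 11-concentration series was applied to 1000 cells/well following a 4-hour attachment. Cultures ran 72 hours before ATP luminescence detection by CellTiter-Glo.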

COc1ccccc1Oc1c(NS(=O)(=O)c2ccc(C(C)(C)C)cc2)nc(-c2ncccn2)nc1OCCO
outcome [1]: inactive

O=C(O)Cn1c(C(=O)Nc2nc(-c3ccccc3Cl)cs2)cc2ccccc21
outcome [2]: inactive | Potency [3]: 70.8 µM (active) | Potency [4]: 28.2 µM (active)

C[C@@H]1O[C@@H](OC[C@H]2O[C@@H](Oc3c(-c4ccc(O)c(O)c4)oc4cc(O)cc(O)c4c3=O)[C@H](O)[C@@H](O)[C@@H]2O)[C@H](O)[C@H](O)[C@H]1O
outcome [5]: inactive
